# Results as given in PubChem BioAssay AID1508601 (ICCB-Longwood Screening Facility, Harvard Medical School, 2020).
# Several values for one entry are separate records, joined by “and”; a condition that tells them apart may be missing. Identical values can stand only once. Screen size: about 5,700 compounds; about 85 (1%) were called active. Rule as the data show it: active = p53-positive nuclei above about 36% (passing the limit was not always enough); inactive = the rest. Shown is part of a subset that was picked to be rich in actives.
# Tests used:
# [1] = nuclear p53 accumulation, HPV+ cells – imaging, p53-positive nuclei imaging, 24 h, 48 h (AID 1508601); conditions: 24/48 h
# [2] = target: Cellular tumor antigen p53 (Homo sapiens) (UniProt P04637); test: as above; conditions: 24/48 h, stronger effect = higher value
# Cellular tumor antigen p53 (Homo sapiens), sequence (P04637 whole entry, looked up): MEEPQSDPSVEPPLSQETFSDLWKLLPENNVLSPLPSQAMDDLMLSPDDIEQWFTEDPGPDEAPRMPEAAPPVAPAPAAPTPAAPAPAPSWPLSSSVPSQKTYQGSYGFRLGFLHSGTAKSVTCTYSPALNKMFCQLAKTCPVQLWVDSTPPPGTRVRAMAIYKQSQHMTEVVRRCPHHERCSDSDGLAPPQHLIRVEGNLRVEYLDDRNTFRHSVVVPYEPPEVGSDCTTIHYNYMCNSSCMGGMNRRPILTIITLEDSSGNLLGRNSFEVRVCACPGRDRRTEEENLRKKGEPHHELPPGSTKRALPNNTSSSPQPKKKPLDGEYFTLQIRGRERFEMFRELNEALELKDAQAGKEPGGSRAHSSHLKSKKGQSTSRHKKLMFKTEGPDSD
# [3] = measured here: cell number at 24 h, Library stock concentration: 80 uM
# [4] = measured here: cell number at 24 h, Library stock concentration: 400 uM
# [5] = measured here: cell number at 24 h, Library stock concentration: 2 mM
# [6] = measured here: cell number at 24 h, Library stock concentration: 3.33 mM
# [7] = measured here: cell number at 24 h, Library stock concentration: 10 mM
# [8] = measured here: cell number at 48 h, Library stock concentration: 80 uM
# [9] = measured here: cell number at 48 h, Library stock concentration: 400 uM
# [10] = measured here: cell number at 48 h, Library stock concentration: 2 mM
# [11] = measured here: cell number at 48 h, Library stock concentration: 3.33 mM
# [12] = measured here: cell number at 48 h, Library stock concentration: 10 mM
# [13] = Library stock concentration: 80 uM
# [14] = Library stock concentration: 400 uM
# [15] = Library stock concentration: 2 mM
# [16] = Library stock concentration: 3.33 mM
# [17] = Library stock concentration: 10 mM
# [18] = measured here: p53 positive nuclei at 24 h, Library stock concentration: 80 uM
# [19] = measured here: p53 positive nuclei at 24 h, Library stock concentration: 400 uM
# [20] = measured here: p53 positive nuclei at 24 h, Library stock concentration: 2 mM
# [21] = measured here: p53 positive nuclei at 24 h, Library stock concentration: 3.33 mM
# [22] = measured here: p53 positive nuclei at 24 h, Library stock concentration: 10 mM
smiles,measurement,setting,value
Cc1nc(Nc2n[nH]c3c2CN(C(=O)NC(CN(C)C)c2ccccc2)C3(C)C)c2sccc2n1 (centres undefined),"nuclei count, normalised","[1]; measured here: cell number at 24 h, Library stock concentration: 46 uM",105%
same,"nuclei count, normalised",[1]; [3],95.1%
same,"nuclei count, normalised","[1]; measured here: cell number at 24 h, Library stock concentration: 278 uM",96.3%
same,"nuclei count, normalised",[1]; [4],85.6%
same,"nuclei count, normalised","[1]; measured here: cell number at 24 h, Library stock concentration: 1.67 mM",75.5%
same,"nuclei count, normalised",[1]; [5],66.2%
same,"nuclei count, normalised",[1]; [6],47.2%
same,"nuclei count, normalised",[1]; [7],45.2% and 45.1%
same,"nuclei count, normalised","[1]; measured here: cell number at 48 h, Library stock concentration: 46 uM",108%
same,"nuclei count, normalised",[1]; [8],96.4%
same,"nuclei count, normalised","[1]; measured here: cell number at 48 h, Library stock concentration: 278 uM",99.1%
same,"nuclei count, normalised",[1]; [9],92.2%
same,"nuclei count, normalised","[1]; measured here: cell number at 48 h, Library stock concentration: 1.67 mM",72.1%
same,"nuclei count, normalised",[1]; [10],63.4%
same,"nuclei count, normalised",[1]; [11],37.3%
same,"nuclei count, normalised",[1]; [12],32.4% and 35.1%
same,"p53-positive nuclei, normalised",[2]; Library stock concentration: 46 uM,-0.184% (inactive)
same,"p53-positive nuclei, normalised",[2]; [13],-0.159% (inactive)
same,"p53-positive nuclei, normalised",[2]; Library stock concentration: 278 uM,-0.101% (inactive)
same,"p53-positive nuclei, normalised",[2]; [14],-0.117% (inactive)
same,"p53-positive nuclei, normalised",[2]; Library stock concentration: 1.67 mM,0.691% (inactive)
same,"p53-positive nuclei, normalised",[2]; [15],2.71% (inactive)
same,"p53-positive nuclei, normalised",[2]; [16],69.1% (active)
same,"p53-positive nuclei, normalised",[2]; [17],18.9% (inactive) and 1.61% (inactive)
same,"p53-positive nuclei, normalised","[2]; measured here: p53 positive nuclei at 24 h, Library stock concentration: 46 uM",0.116%
same,"p53-positive nuclei, normalised",[2]; [18],-0.151%
same,"p53-positive nuclei, normalised","[2]; measured here: p53 positive nuclei at 24 h, Library stock concentration: 278 uM",-0.0682%
same,"p53-positive nuclei, normalised",[2]; [19],0.0839%
same,"p53-positive nuclei, normalised","[2]; measured here: p53 positive nuclei at 24 h, Library stock concentration: 1.67 mM",1.31%
same,"p53-positive nuclei, normalised",[2]; [20],2.05%
same,"p53-positive nuclei, normalised",[2]; [21],6.89%
same,"p53-positive nuclei, normalised",[2]; [22],1.74% and 0.752%
CC(C)CC(=O)Nc1n[nH]c2c1CN(C(=O)C1CCN(C)CC1)C2(C)C,"nuclei count, normalised",[1]; [3],90.1%
same,"nuclei count, normalised",[1]; [4],79.8%
same,"nuclei count, normalised",[1]; [5],61%
same,"nuclei count, normalised",[1]; [6],45.9%
same,"nuclei count, normalised",[1]; [7],39.3%
same,"nuclei count, normalised",[1]; [8],91.5%
same,"nuclei count, normalised",[1]; [9],71.9%
same,"nuclei count, normalised",[1]; [10],44.9%
same,"nuclei count, normalised",[1]; [11],31.6%
same,"nuclei count, normalised",[1]; [12],23.2%
same,"p53-positive nuclei, normalised",[2]; [13],-0.0742% (inactive)
same,"p53-positive nuclei, normalised",[2]; [14],0.409% (inactive)
same,"p53-positive nuclei, normalised",[2]; [15],5.57% (inactive)
same,"p53-positive nuclei, normalised",[2]; [16],45.4% (inactive)
same,"p53-positive nuclei, normalised",[2]; [17],3.79% (inactive)
same,"p53-positive nuclei, normalised",[2]; [18],-0.129%
same,"p53-positive nuclei, normalised",[2]; [19],0.453%
same,"p53-positive nuclei, normalised",[2]; [20],0.779%
same,"p53-positive nuclei, normalised",[2]; [21],13.5%
same,"p53-positive nuclei, normalised",[2]; [22],0.472%
CCCCCOC(=O)Nc1nc(=O)n(C2OC(C)C(O)C2O)cc1F (centres undefined),"nuclei count, normalised",[1]; [6],99.3%
same,"nuclei count, normalised",[1]; [11],102%
same,"p53-positive nuclei, normalised",[2]; [16],-0.587% (inactive)
same,"p53-positive nuclei, normalised",[2]; [21],-0.329%
CCC(=O)O[C@@]1(C(=O)CCl)C(C)C[C@H]2[C@@H]3CC(F)C4=CC(=O)C=C[C@]4(C)[C@]3(F)C(O)C[C@@]21C (some centres undefined),"nuclei count, normalised",[1]; [6],104%
same,"nuclei count, normalised",[1]; [11],97.5%
same,"p53-positive nuclei, normalised",[2]; [16],-0.166% (inactive)
same,"p53-positive nuclei, normalised",[2]; [21],-0.278%
CCN(CC)Cc1ccc2cc(COC(=O)Nc3ccc(C(=O)NO)cc3)ccc2c1,"nuclei count, normalised",[1]; [6],39.9%
same,"nuclei count, normalised",[1]; [11],22.6%
same,"p53-positive nuclei, normalised",[2]; [16],95.7% (active)
same,"p53-positive nuclei, normalised",[2]; [21],67.1%
COc1ccc(Cn2ccc3ccc(C(=O)NO)cc32)cc1,"nuclei count, normalised",[1]; [3],107%
same,"nuclei count, normalised",[1]; [4],107%
same,"nuclei count, normalised",[1]; [5],105%
same,"nuclei count, normalised",[1]; [6],105%
same,"nuclei count, normalised",[1]; [7],101%
same,"nuclei count, normalised",[1]; [8],107%
same,"nuclei count, normalised",[1]; [9],99.6%
same,"nuclei count, normalised",[1]; [10],98.8%
same,"nuclei count, normalised",[1]; [11],88.9%
same,"nuclei count, normalised",[1]; [12],95.1%
same,"p53-positive nuclei, normalised",[2]; [13],-0.106% (inactive)
same,"p53-positive nuclei, normalised",[2]; [14],-0.0148% (inactive)
same,"p53-positive nuclei, normalised",[2]; [15],-0.164% (inactive)
same,"p53-positive nuclei, normalised",[2]; [16],0.097% (inactive)
same,"p53-positive nuclei, normalised",[2]; [17],-0.0788% (inactive)
same,"p53-positive nuclei, normalised",[2]; [18],-0.0424%
same,"p53-positive nuclei, normalised",[2]; [19],-0.00427%
same,"p53-positive nuclei, normalised",[2]; [20],0.00889%
same,"p53-positive nuclei, normalised",[2]; [21],-0.209%
same,"p53-positive nuclei, normalised",[2]; [22],0.0845%
CCCCN(Cc1ccc(C(=O)NO)cc1)C(=O)Nc1ccccc1,"nuclei count, normalised",[1]; [3],103%
same,"nuclei count, normalised",[1]; [4],99.5%
same,"nuclei count, normalised",[1]; [5],114%
same,"nuclei count, normalised",[1]; [6],118%
same,"nuclei count, normalised",[1]; [7],74.8%
same,"nuclei count, normalised",[1]; [8],109%
same,"nuclei count, normalised",[1]; [9],101%
same,"nuclei count, normalised",[1]; [10],99.5%
same,"nuclei count, normalised",[1]; [11],90.2%
same,"nuclei count, normalised",[1]; [12],67.8%
same,"p53-positive nuclei, normalised",[2]; [13],-0.143% (inactive)
same,"p53-positive nuclei, normalised",[2]; [14],0.163% (inactive)
same,"p53-positive nuclei, normalised",[2]; [15],0.295% (inactive)
same,"p53-positive nuclei, normalised",[2]; [16],0.281% (inactive)
same,"p53-positive nuclei, normalised",[2]; [17],5.72% (inactive)
same,"p53-positive nuclei, normalised",[2]; [18],-0.0551%
same,"p53-positive nuclei, normalised",[2]; [19],-0.12%
same,"p53-positive nuclei, normalised",[2]; [20],0.226%
same,"p53-positive nuclei, normalised",[2]; [21],0.149%
same,"p53-positive nuclei, normalised",[2]; [22],13.7%
